# Most compounds without a hit are left out; they make up all but 4.8% or so of the library.
# SMARCA2 act – SMARCA2 (BRM) function activators, primary screen, cell-based, luminescence, high throughput; MG213 cells, MMTV-luciferase reporter, dexamethasone, overnight; activation, % at 9.1 µM; 1% of 370,000 active; in the data active = activation above about 7.8%;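 also: 0% = vehicle wells and 100% = reference activator wells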
# DAX1 inh-1 – DAX1 (NR0B1) inhibitors on StAR promoter, primary screen, cell-based, luminescence, SF-1 (NR5A1), full-length DAX-1; HEK293T StAR-luciferase reporter, SF-1/DAX-1 repression relief; inhibition, % at 6.8 µM; 1.1% of 370,000 active; AID 652010, 2013;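 active = inhibition above the mean over all tested compounds plus 3 SD, cut at about 3.6% in these data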;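 also: 0% = DAX-1 cells with DMSO and 100% = cells lacking DAX-1 with DMSO; higher inhibition means more luminescence from relief of DAX-1 repression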
# hgDAF12 agonist – H. glycines DAF-12 receptor agonists, primary screen, cell-based, luminescence, HEK293, GAL4 fusion, UAS-luciferase | Nuclear hormone receptor DAF-12 (Heterodera glycines), GAL4 fusion | HEK293 GAL4-hgDAF12 UAS-luciferase reporter, agonist luminescence; normalized to butyrate control | activation, % at 6.8 µM | 1.8% of 370,000 active | AID 687014, 2013;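 active = activation above a cutoff set at the mean of all screened compounds plus 3 SD, cut at about 10% in these data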;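 also: 0% = DMSO wells and 100% = sodium butyrate wells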
# DAX1 inh-2 – DAX1 (NR0B1) inhibitors, primary screen, cell-based, HEK293, Gal4-DAX1, luciferase luminescence; Nuclear receptor subfamily 0 group B member 1 (Homo sapiens), P51843; HEK293 Gal4-DAX1 luciferase reporter; inhibition, % at 6.75 µM; 0.99% of 340,000 active;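 active = inhibition above the mean over all tested compounds plus 3 SD, cut at about 4.2% in these data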;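 also: 0% = DAX1-transfected cells with DMSO and 100% = empty-vector control cells with DMSO; inhibition shows as a rise in luminescence from relieved DAX1 repression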
# Target sequence (P51843 207-470 limits assumed): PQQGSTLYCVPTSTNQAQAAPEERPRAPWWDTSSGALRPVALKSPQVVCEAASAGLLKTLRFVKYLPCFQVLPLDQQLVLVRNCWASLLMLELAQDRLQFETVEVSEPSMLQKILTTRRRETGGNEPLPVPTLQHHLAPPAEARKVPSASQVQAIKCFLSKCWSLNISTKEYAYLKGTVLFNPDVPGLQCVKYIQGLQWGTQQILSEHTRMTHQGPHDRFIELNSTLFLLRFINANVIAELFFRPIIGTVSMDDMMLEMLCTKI
# ssDAF12 agonist – S. stercoralis DAF-12 nuclear receptor activators, primary screen, cell-based, luminescence, HEK293, GRIP1 co-expression, lit1-tk-luc; Nuclear hormone receptor DAF-12 (Strongyloides stercoralis); activation, % at 6.8 µM; HEK293 ssDAF-12/GRIP1 lit1-tk-luc reporter; % of 3 µM dafachronic acid response; AID 652126, 2013; 1% of 370,000 active;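 active = activation above the mean over all tested compounds plus 3 SD, cut at about 0.9% in these data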;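 also: 0% = DMSO-only wells and 100% = 3 µM delta7-dafachronic acid wells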
# hcDAF12 agonist – H. contortus DAF-12 nuclear receptor activators, primary screen, cell-based, luminescence, HEK293, lit1-tk-luc reporter; HEK293 hcDAF-12 lit1-tk-luc reporter; 0% DMSO, 100% Δ7-dafachronic acid; activation, % at 6.8 µM; 1.4% of 370,000 active; AID 652067, 2013;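 active = activation above the mean of all tested compounds plus 3 SD, cut at about 5.5% in these data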;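 also: 100% = response to 3 µM Δ7-dafachronic acid high control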
# * hit, by the source's call; / = not tested or not shown.
SMILES,SMARCA2 act,DAX1 inh-1,hgDAF12 agonist,DAX1 inh-2,ssDAF12 agonist,hcDAF12 agonist
N#C/C(=C(/O)CCl)c1nc(-c2ccccc2)cs1,-1,1,3,0,1.3*,4
Cn1cc(/C=N\O)nc2c(=O)n(-c3ccccc3)c(=O)nc1-2,1,0,1,1,-2,2
O=C(Cc1csc(Nc2nc(=S)[nH]c3ccccc23)n1)NCc1cccc(Cl)c1,1,-1,0,0,1,6.5*
Cn1c(/C(C#N)=C(\O)c2ccc(Br)s2)nc2ccccc21,2,0,3,0,1.0*,5
CCOc1ccc(NC(=O)C2CC3CCC2C3)cc1 (configuration not stated),2,0,5,/,0,3
C=CCn1c(=O)c(C(=O)Nc2ccccc2O)c(O)c2ccccc21,0,0,1,1,1.0*,3
Cc1ccc(N=Cc2nc(-c3ccco3)oc2O)cc1,4,1,5,0,-2,1
Cc1ccccc1S(=O)(=O)Oc1ccc2ccc(O)cc2c1,2,0,9,2,-1,2
CCC(=O)N1N=C(c2ccc(NS(C)(=O)=O)cc2)CC1c1ccc(N(C)C)cc1 (configuration not stated),5,0,13*,-1,-1,1
CC1(C)Cc2ccccc2C(=NC(Cc2ccccc2)C(=O)O)N1 (configuration not stated),-3,0,-2,0,-2,0
CC(C)c1cc(C(=O)NCCc2ccccc2)no1,2,3,6,7.4*,1,5
O=C(COC(=O)/C=C/c1ccccc1)Nc1ccc(Cl)cn1,1,-1,1,2,-1,1
CCN(CCN(C)C)C(=O)Cn1ncc2c1-c1cc(C)ccc1OC2,3,0,2,5.6*,-1,-1
CC1CC(C)CN(C(=O)C2CCN(c3cncnc3)CC2)C1 (configuration not stated),-5,0,0,/,-1,1
Cc1nc(NC(=O)CCc2ccccc2)sc1C,0,1,4,1,-1,0
O=c1c2cc3ccccc3n2cnn1Cc1ccccc1F,1,-1,1,0,-1,3
CC1(C)CC(=O)C2=C(C1)OC(N)=C(C#N)C2c1ccsc1 (configuration not stated),1,0,-3,1,-1,0
Cc1cccc(N=C2NC(=O)/C(=C\c3cccs3)S2)c1,7.9*,0,-1,0,-2,-1
O=C(CCN1C(=O)/C(=C/c2cccs2)SC1=S)N1CCCCC1,-1,0,-1,1,-1,0
Cc1cc(-n2c(=O)c(C#N)cc3c(=O)n4ccccc4nc32)no1,2,1,-1,0,-1,0
COc1ccc(/C(C)=N/NC(=O)Cn2nc([N+](=O)[O-])cc2C)cc1,-2,0,5,4.5*,-2,0
Fc1ccccc1CSc1nnc(-c2cccs2)o1,7,3.7*,11*,1,0,3
Nc1ccc2nc(SCC(=O)c3ccccc3)sc2c1,3,-1,4,-1,1.3*,2
COC(=O)C(Cc1ccccc1)NC(=O)c1ccc(C)cc1 (configuration not stated),2,0,7,-1,1.3*,0
Cc1cc(NC(=O)Cn2nnc(-c3ccccc3NC(=O)c3ccccc3F)n2)no1,3,0,2,2,1.4*,-1
CN(CCO)c1cc(Sc2nc3ccccc3s2)c2nonc2c1[N+](=O)[O-],-11,-2,-3,-2,-1,2
